Assay results: PubChem BioAssay (NCI)
Compounds without any hit were thinned out: in the full panel of roughly 83,000, 20% have a hit.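 Single-concentration screen, 48 h exposure, 96-well plates. Endpoint: percent growth. Below 10 = active.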 Calls of active or inactive are those of the source.

Tested on: HL-60(TB) leukemia
Assay: NCI-60 one-dose screen, 48 h (100 = growth as untreated, 0 = no growth, -100 = all killed)
Conditions: 10 µM unless noted

| Compound | growth |
| --- | --- |
| O=C1c2cccc3c(-c4ccc(-c5nc6c7ccccc7c7ccccc7c6[nH]5)cc4)ccc(c23)C(=O)N1CCN1CCNCC1 | 82.5% (inactive) |
| O=C(N/N=C\c1ccccc1O)C1CC1 | 101% (inactive) |
| COc1cc(OC)cc(C(=O)Nc2cc(-c3cccnc3)nc(NCCCN3CCOCC3)n2)c1 | 86.5% (inactive) |
| Nc1ncnc(Nc2ccc(C(F)(F)F)cc2)n1 | 89.2% (inactive) |
| COc1cccc(/C=C2\COc3ccc(O)c(O)c3C2=O)c1 | -20% (active) |
| Cc1ccc(Cn2c(O)c(N=NC(=O)c3ccc(S(N)(=O)=O)cc3)c3ccccc32)cc1 | 98.6% (inactive) |
| Cc1cccc(OCC(O)CN2CCN(c3ccc(Cl)cc3)CC2)c1 (stereo not given) | 97.9% (inactive) |
| Nc1c(C(=O)Nc2ccccc2)sc2nc3c(cc12)CCC3 | 60.9% (inactive) |
| Clc1ccc2c(NCCCNc3nccc(Nc4ccc(Br)cc4)n3)ccnc2c1 | -69.2% (active) |
| O=[N+]([O-])c1ccc(Br)o1 | 74.8% (inactive) |
| CSc1ncccc1C(=O)OCC(=O)Nc1oc(C)c2c(C)n[nH]c(=O)c12 | 98.2% (inactive) |
| Fc1[nH]nc2ccc([C@@H]3Nc4ccc5[nH]ncc5c4[C@H]4C5CCC(C5)[C@@H]34)cc12 (stereo not given in full) | 14.4% (inactive) |
| CC(C)C(=O)OCCOc1ccc(C(C)(C)C)cc1 | 107% (inactive) |
| O=C(Nc1ccc2[nH]ncc2c1)c1csc(Nc2ccccc2)n1 | 9.35% (active) |
| COc1ccc(C2=NN(C(N)=S)C(c3ccc4c(c3)OCO4)C2)cc1 (stereo not given) | 30.4% (inactive) |
| COc1ccc(-c2ccc3cc(C(=O)Nc4ccc(O)c(C(=O)/C=C/c5cc(OC)c(OC)c(OC)c5)c4)ccc3c2)cc1 | 95.5% (inactive) |
| COC12C=C/C(=C(/C(=O)OCc3ccccn3)C(=O)CCCCCCCCC3(OC)C=C/C(=C(/C(=O)OCc4ccccn4)C(=O)CCCCCCCC1)O3)O2 | -19% (active) |
| COC(=O)[C@H](C)NC(=O)[C@@H](OC)[C@@H]1Cc2cc3cc(OC4CC(OC5CC(O)C(O)C(C)O5)C(O)C(C)O4)c(C)c(O)c3c(O)c2C(=O)[C@H]1OC1CC(OC2CC(OC3CC(C)(O)C(O)C(C)O3)C(O)C(C)O2)C(O)C(C)O1 (stereo not given in full) | 20.8% (inactive) |
| C=C1C(=O)O[C@H]2[C@H]1CC/C(COC(=O)CCCCCCCC(=O)OC/C1=C/CC[C@@]3(C)O[C@H]3[C@H]3OC(=O)C(=C)[C@@H]3CC1)=C\CC[C@@]1(C)O[C@@H]21 | -18.3% (active) |
| COc1ccc(N2CCN(c3ccc(NC4=C(Cl)C(=O)c5ncccc5C4=O)cc3)CC2)cc1 | 53% (inactive) |

| Compound | growth |
| --- | --- |
| O=C(Cc1nc2cc(Cl)c(Cl)cc2nc1CC(=O)c1ccccc1)c1ccccc1 | 29.7% (inactive) |
| CS(=O)(=O)Nc1cc(-c2ccc3ncc(C#N)c(Nc4ccc(F)c(Cl)c4)c3c2)cnc1Cl | 0.119% (active) |
| O=C(c1ccc(C(F)(F)F)c(Cl)c1)N(Cc1ccc(Cl)cc1)c1ccc(-c2cc(C(F)(F)F)[nH]n2)c(O)c1 | -14.9% (active) |
| Cc1ccc(C(=O)C(Br)C(Br)c2ccccc2)cc1 (stereo not given) | 45.1% (inactive) |
| CCN(CC)CCNc1ccc(Cl)cc1Cl | 92.9% (inactive) |
| S=C1NC2(c3ccccc3)CCC(=S)N2c2ccccc21 (stereo not given) | 104% (inactive) |
| O=C(O)c1cc(N=Nc2ccc(-c3ccc(N=Nc4c(S(=O)(=O)O)cc5ccc(Nc6ccccc6)cc5c4O)cc3)cc2)ccc1O | 98.9% (inactive) |
| C=C1C(=O)O[C@H]2[C@H]1CC/C(C=Nc1ccc(C(F)(F)F)cc1N)=C\CC[C@@]1(C)O[C@@H]21 | -7.77% (active) |
| CCCCC(CC#N)(CCC)CCC | 104% (inactive) |
| COc1ccc(-c2cc(-c3ccccc3)nc(SCCCC(=O)NO)n2)cc1 | -31.2% (active) |
| O=C1CSC(c2ccccc2O)N1c1nnc(Cn2cnnc2)o1 (stereo not given) | 61.1% (inactive) |
| N/C(=N\O)c1cn(C2OC(CO)C(O)C2O)c2ncnc(N)c12 (stereo not given) | -43.5% (active) |
| c1ccc(-c2nnc(Nc3ccc4c(c3)OCCO4)o2)c(NCc2ccncc2)c1 | 6.43% (active) |
| CCOC(=O)Sc1ncnc2nc[nH]c12 | 2.99% (active) |
| C#CCOc1cccc(-c2ncnc3cc(NC(=O)CCl)ccc23)c1 | -29.7% (active) |
| COC(=O)N[C@H]1CCc2cc(OC)c(OC)c(OC)c2-c2ccc(SC)c(=O)cc21 | -45.4% (active) |
| O=C(CS(=O)c1oc(-c2cccs2)nc1S(=O)(=O)c1ccc(Br)cc1)c1ccccc1 (stereo not given) | 87.9% (inactive) |
| CCCCO[C@@H]1C=C2[C@H]3CC(C)(C)C(=O)C[C@]3(C(=O)O[C@@H]3O[C@H](CO[C@@H]4O[C@H](CO)[C@@H](OC5OC(C)C(O)C(O)C5O)[C@H](O)[C@H]4O)[C@@H](O)[C@H](O)[C@H]3O)CC[C@@]2(C)[C@]2(C)CC[C@H]3C(C)(C)C(=O)CC[C@]3(C)[C@@H]12 (stereo not given in full) | 49.2% (inactive) |
| COc1ccc(Cn2cc(COc3cc(/C=C/C(=O)c4cc(OC)c(OC)c(OC)c4)ccc3OC)nn2)cc1 | 80.3% (inactive) |
| COc1ccc(/C=C(\C#N)c2cc3ccccc3n2C)cc1 | 0.415% (active) |
